Shown are actives, neighbours in structure and some others; about 21% of the full set was active somewhere.
AMA1 RON2 block: qHTS for Inhibitors of AMA1-RON; Towards Development of Antimalarial Drug Lead: Primary Screen; AlphaScreen AMA1-biotinylated RON2 peptide binding; Potency, µM (series often up to 58.2 µM), inactives show at the top dose activity change, negative = inhibition, actives largely listed as inhibitors; 360,000 compounds, 0.2% hits; AID 720542, 2013;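 note: potency is the fitted concentration of half-maximal effect; 0% = vehicle wells and -100% = peptide control; nearly all actives have a fitted effect of over 45% in size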
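AMA1 (3D7) with his tag at 25 nM final met compounds first, then biotinylated RON2 peptide at 25 nM; detection used donor plus acceptor beads, 10 µg/mL apiece, read by AlphaScreen after 30 min at room temperature.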
Pf growth 96h: Primary qHTS for delayed death inhibitors of the malarial parasite plastid, 96 hour incubation | P. falciparum luciferase reporter growth, 96 h | Potency, µM (top dose mostly 28.7 µM), for inactives: at the highest dose activity change, negative = inhibition, hits mostly inhibitors | 320,000 compounds, 6.9% hits; note: potency is the fitted concentration of half-maximal effect; % is set by controls: 0 for no effect and ±100 for the full control effect
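Two-generation exposure (96 h) targets delayed-death phenotype. Reporter parasites carrying integrated firefly luciferase, in red cells at 2% hematocrit and 0.05% parasitemia final, kept at 37 C, 5% CO2; luminescence loss indicates inhibition.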
HCV inh: qHTS Assay for Inhibitors of Hepatitis C Virus (HCV) | Potency, µM (top dose mostly 41.8 µM), for the others: top-dose activity change, negative = inhibition, usual class: inhibitors | AID 651820, 2012 | 340,000 compounds, 3.4% hits | Huh7.5.1 HCVcc-Cre infection, luciferase reporter, 44 h; note: potency is the fitted concentration of half-maximal effect; % is set by controls: 0 for no effect and ±100 for the full control effect
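After 44 h co-culture of compound, cells and HCVcc-Cre (~0.5 moi), substrate is added for 15 min at room temperature and luciferase measured over 15 sec. Cells were seeded at 1,000/well and pre-cultured 4 h.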
Cycloheximide cs: Cycloheximide Counterscreen for Small Molecule Inhibitors of Shiga Toxin. 300,000 compounds, 12% hits. AID 2314, 2010. max response, %. cell reporter, cycloheximide protein synthesis inhibition counterscreen; in the data active = max response mostly above about 13%, no sharp cut-off; inactive = mostly below about 14%; note: read at 38.3 µM for the half of the compounds with a filed dose; 0% is about no effect
Shiga inhibitor: A qHTS for Small Molecule Inhibitors of Shiga Toxin. Vero cells, Shiga toxin protein synthesis inhibition reporter. inhibition, % at 38.7 µM. 290,000 compounds, 9.2% hits; in the data active = inhibition mostly above about 28%, no sharp cut-off; inactive = mostly below about 43%; note: 0% is about no effect
Pf growth 48h: Primary qHTS for delayed death inhibitors of the malarial parasite plastid, 48 hour incubation; 310,000 compounds, 5.9% hits; P. falciparum luciferase growth in erythrocytes, 48 h; Potency, µM (series often up to 28.7 µM), without a hit: at the top dose activity change, negative = inhibition, most hits filed as inhibitors; AID 504832, 2011; note: potency is the fitted concentration of half-maximal effect; % is set by controls: 0 for no effect and ±100 for the full control effect
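Luciferase-expressing P. falciparum in infected erythrocytes (2% hematocrit, 0.1% parasitemia final) in RPMI 1640/0.5% Albumax were exposed to compound for 48 hours at 37 C, 5% CO2; growth read as luminescence.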
Numbers without * were called inactive; i = inactive; ? = inconclusive; . = no result given; [ ] = dose if it differs, or a comment. Unless noted, calls come from the whole dose curve; as a rule, active = well fitted curve in the direction sought with a large enough effect; inconclusive = small, poorly fitted or top-dose-only effect, or another doubt; inactive = no such curve, though single readings can be large; an effect the other way counts as inactive or inconclusive.

SMILES	AMA1 RON2 block	Pf growth 96h	HCV inh	Cycloheximide cs	Shiga inhibitor	Pf growth 48h
COc1ccc(-c2nc3nc(C)cc(C)n3n2)cc1	-8%	.	4%	17*	37*	110%
COc1cc(C)c(CN2CCN(C(C)C(=O)NC(C)c3ccccc3)CC2)cc1OC (stereo not drawn)	0%	3%	?	-3	-9	-15%
CC1(C)NC(=O)N(CC(O)CN(c2ccccc2)S(=O)(=O)c2ccccc2[N+](=O)[O-])C1=O (stereo not drawn)	-7%	3%	14%	-2	-15	7%
Cc1ccc(Cn2c(N/N=C/c3ccncc3)nc3c2c(=O)n(C)c(=O)n3C)cc1	31%	3.7µM*	?	9	9	10µM*
CCOc1ccc(NC(=O)Nc2ccccc2SC)cc1	-2%	i	-22%	33*	66*	83%
CN(C)CCNc1ncnc2oc(-c3ccccc3)c(-c3ccccc3)c12	-10%	?	3.2µM*	1	-13	?
CC(=O)Nc1ccccc1-c1nc2cc(C#N)c(C#N)cc2[nH]c1=O	-5%	106%	?	7	1	.
CCOc1ncccc1C(=O)Nc1nc(C(C)(C)C)cs1	90%	?	-23%	20	32	5%
Cc1ccc(NC(=O)Cc2ccc(Cl)c(Cl)c2)cc1S(=O)(=O)N(C)C	12%	-77%	?	8	8	5%
CCOC(=O)N1CCC(N2CCCC(CO)(Cc3cccc(OC)c3)C2)CC1 (stereo not drawn)	-9%	3.3µM*	-2%	-1	-18	?
Cc1cc(C)c2nc(-c3ccncc3)cc(C(=O)N3CCN(Cc4ccccc4Cl)CC3)c2c1	-16%	4%	-22%	8	-9	?
COc1cccc(CNCc2ccco2)c1O	-6%	12µM*	30%	4	21	0%
COc1ccc2c(c1)CC/C2=N\OC(=O)c1ccccc1OC	0%	-22%	-2%	38*	90*	33%
CCOc1ccc2nc(NC(=O)CN3CCN(C)CC3)sc2c1	0%	?	?	27*	50	58%
COc1ccc(NC(=O)c2ccc(C)cc2)c[n+]1[O-]	6%	42%	23%	12*	32	35%
Cc1ccc2cccc(CC(=O)NN)c2c1	73%	.	.	.	.	.
Cn1c(CCN2CCN(c3ccccn3)CC2)nc2cc(NS(=O)(=O)c3ccc(Cl)cc3)ccc21	-18%	10µM*	-21%	5	-8	9.3µM*
COc1cc(-c2nnc3sc(-c4cccs4)nn23)cc(OC)c1OC	-12%	.	?	-3	-5	-20%
O=C(CSc1ccccn1)Nc1nonc1[N+](=O)[O-]	11%	?	7%	23	16	?
COc1ccc(-c2cc3ccccc3nc2N)cc1OC	0%	?	11µM*	1	4	1%[0.00184 µM]
COc1ccc(C(=O)NCC2(c3ccccc3)CCOCC2)cc1	-8%	10%	8%	36*	63	27%
COc1ccc(CCNC(=O)C2CC(O)CN2S(=O)(=O)c2ccc(Cl)cc2)cc1OC (stereo not drawn)	14%	.	-10%	.	.	.
COCCNC(=O)C1(C)CCCN(Cc2cc3ccccc3o2)C1 (stereo not drawn)	11%	.	.	.	.	.
Oc1ccccc1C=NCCN1CCN(CCN=Cc2ccccc2O)C1c1ccccc1O (stereo not drawn)	-59%	.	14%	.	.	.
O=C(CC1Sc2ccccc2NC1=O)NNc1ccc(F)cc1 (stereo not drawn)	-24%	.	-12%	.	.	.
CCOC(=O)c1cc(COc2cc(Cl)cc(Cl)c2)on1	-8%	34%	11%	0	-26	17%
